From PubChem BioAssay (EPA / NIEHS)
Active and inactive are the calls of the source. Rule for the calls: active = hit-call score of the fitted dose curve at least 0.9, where 1 is the maximum; inactive = score below 0.9.

assay: ATG_M_32_CIS: Attagene CIS-FACTORIAL HepG2 Assay for M32 Transcription Factor (Internal Marker) (AID 2282949); conditions: HepG2 Attagene cis-factorial M32 reporter, mRNA; actives raise or lower the signal;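 note: background control marker of the multiplexed CIS panel rather than a real target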
Method: ATG_CIS is a cell-based, multiplexed-readout assay that uses HepG2, a human liver cell line, with measurements taken at 24 hours after chemical dosing in a 24-well plate.ATG_M_32_CIS is one of 52 assay component(s) measured or calculated from the ATG_CIS assay. It is designed to make measurements of mRNA induction, a form of inducible reporter, as detected with fluorescence intensity signals by Reverse transcription polymerase chain reaction (RT-PCR) and Capillary electrophoresis technology.Data from the assay component ATG_M_32_CIS was analyzed into 1 assay endpoint. This assay endpoint, ATG_M_32_CIS, was analyzed with bidirectional fitting relative to DMSO as the negative control and baseline of activity. Using a type of inducible reporter, measures of mRNA for gain or loss-of-signal activity can be used to understand the background control at the transcription factor-level as they relate to the gene . Furthermore, this assay endpoint can be referred to as a secondary readout, because this assay has produced multiple assay endpoints where this one serves a background control function. To generalize the intended target to other relatable targets, this assay endpoint is annotated to the background measurement intended target family, where the subfamily is internal marker.
Human liver HepG2 cells are transiently transfected with multiple reporter transcription units (MRTUs) in 6-well plates using FuGene 6 reagent (Roche; 3 ml FuGene/1 mg DNA). The MRTU constructs are regulated by a cis-regulating element (promoter). […] A major difference between the CIS and TRANS system is that in CIS activities of endogenous TFs are measured, whereas the TRANS assay evaluates changes in activities of exogenous, chimeric NR-Gal4 proteins. […] At the end of 24 hour incubation, total RNA was isolated using TriZol reagent (Invitrogen). The isolated RNA is then reverse-transcribed using oligo(dT) primer and Mo-MLV reverse transcriptase (Invitrogen) with DNAse I (Ambion) treatment for 30 min. The one-tenth of the produced cDNA was amplified by PCR using Taq DNA polymerase (Invitrogen) and two reporter sequence-specific primers. The PCR products were fluorescently labeled by primer extension with 6-arboxyfluorescein (6-FAM) 5'-labeled reporter sequence-specific primer (2 min at 95 C, 20 s at 68 C and 10 min at 72 C) and these products were digested with 5U of HpaI (New England Biolabs) for 2h at 37 C. The fragments were purified using Qiaquick PCR columns (Qiagen), analyzed on an ABI 3130xL genetic analyzer (Applied Biosystems) with peak positions identified by using a set of X-rhodamine (ROX)-labeled MapMarker1000 molecular weight standards (BioVentures). The raw capillary electrophoresis data was processed using Attagraph software (Attagene).

SMILES	outcome	AC50
COC(=O)OC	inactive	
O=C(O)C[C@H](O)C[C@H](O)/C=C/c1c(C2CC2)nc2ccccc2c1-c1ccc(F)cc1	inactive	
CC1CC(OC(=O)c2ccccc2O)CC(C)(C)C1 (stereo not given)	inactive	
CC1(C)[C@H](C(=O)OCc2cccc(Oc3ccccc3)c2)[C@@H]1C=C(Cl)Cl	inactive	
CCCOCC(C)O (stereo not given)	inactive	
CN1[C@@H]2CC(OC(=O)[C@H](CO)c3ccccc3)C[C@H]1[C@@H]1O[C@@H]12 (stereo not given in full)	inactive	
C/C=C(\C)C(=O)OCc1ccccc1	inactive	
CC(=O)OCC=Cc1ccccc1	inactive	
C=COCCOCCOCCOC=C	inactive	
O=C[C@@H](O)[C@H](O)[C@H](O)CO	inactive	
O=C(Nc1ccccc1)c1cc([N+](=O)[O-])ccc1Cl	inactive	
CC(C)(C)c1n[nH]c(=S)n(N)c1=O	inactive	
CC(=O)[C@H]1CC[C@H]2[C@@H]3CC=C4C[C@@H](O)CC[C@]4(C)[C@H]3CC[C@]12C	inactive	
CC(C)CCCCCCCOC(=O)c1ccc(C(=O)OCCCCCCCC(C)C)c(C(=O)OCCCCCCCC(C)C)c1	inactive	
CC(c1cc2ccccc2s1)N(O)C(N)=O (stereo not given)	inactive	
CC(C)=CCC/C(C)=C/COC=O	inactive	
O=CCCc1ccccc1	inactive	
CCCCCCCCCCC(CO)CCCCCCCC (stereo not given)	inactive	
CC(CCO)CCCC(C)(C)O (stereo not given)	inactive	
COC(C(=O)O)c1ccccc1 (stereo not given)	inactive	

SMILES	outcome	AC50
C=C(C)C(=O)OCCOC(=O)CC(C)=O	inactive	
CCCC(=O)c1cc(O)c(O)cc1O	inactive	
CC[Si](OC(C)=O)(OC(C)=O)OC(C)=O	inactive	
CCOC(=S)SSC(=S)OCC	inactive	
CO[Si](C)(OC)c1ccccc1	inactive	
CC(C)=CCC[C@](C)(O)[C@@H]1CC=C(C)CC1	inactive	
CC(=O)C(C)=O	inactive	
O=C(O)CCCCCCCCCCC(=O)O	inactive	
C[C@]12CC[C@H]3[C@@H](CCC4=CC(=O)CC[C@@]43C)[C@@H]1CC[C@@H]2C(=O)CO	inactive	
NC(N)=NC(=O)c1nc(Cl)c(N)nc1N	inactive	
COc1ccc(Cl)cc1C	inactive	
c1cc(C(c2ccc(OCC3CO3)cc2)c2ccc(OCC3CO3)cc2)ccc1OCC1CO1 (stereo not given)	inactive	
COc1cc2ncnc(Nc3cccc(Cl)c3)c2cc1OC	inactive	
CC(C)(C)c1cc(CCC(=O)NN)cc(C(C)(C)C)c1O	inactive	
NNc1nc(-c2ccc(N)cc2)cs1	inactive	
CN(C)c1ccc(O)c2c1C[C@H]1C[C@H]3[C@H](N(C)C)C(=O)C(C(N)=O)=C(O)[C@@]3(O)C(=O)C1=C2O	inactive	
CCCCCCCCCCCCCCCCCC(=O)OCC(CC)CCCC (stereo not given)	inactive	
O=C(O)c1cccc(C(F)(F)F)c1	inactive	
C[C@H]1C[C@@H]2[C@H]([C@@H](O)C[C@@]3(C)[C@H]2CC[C@]3(O)C(=O)CO)[C@@]2(C)C=CC(=O)C=C12		131 µM (active)
Clc1sc(Cl)c(Cl)c1Cl	inactive	
